Source: PubChem BioAssay (NCATS)
“And” between values parts separate entries of the source, which are not always exact repeats. Equal entries are not always repeated. Results filed as inconclusive are left out. The source made the active and inactive calls. Unless noted, calls come from the whole dose curve; as a rule, active = well fitted curve in the direction sought with a large enough effect; inconclusive = small, poorly fitted or top-dose-only effect, or another doubt; inactive = no such curve, though single readings can be large; an effect the other way counts as inactive or inconclusive.

Assays:
[1] = Counterscreen for APE1 Inhibitors: Fluorescent Dye Displacement Validation Assay (AID 1707);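 note: plate controls were ThO with dsDNA and no compound for no effect and ThO without dsDNA for full effect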
How it was run: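 Reaction mixture of 250 nM Thiazole Orange and 50 nM double-stranded abasic-site DNA was dispensed, compounds were pin-transferred, and fluorescence was read at endpoint (480 nm ex, 540 nm em). Reduced fluorescence indicated dye displacement by DNA binding.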

[2] = qHTS for differential inhibitors of proliferation of Plasmodium falciparum line 7G8 (AID 1815);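 note: parasite growth measured after three days of incubation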; note: potency is the fitted concentration of half-maximal effect
[3] = qHTS for differential inhibitors of proliferation of Plasmodium falciparum line GB4 (AID 1816); details: Potency: Plasmodium falciparum GB4 proliferation inhibition;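 note: parasite growth measured after 72 h incubation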; note: potency is the fitted concentration of half-maximal effect
[4] = qHTS for differential inhibitors of proliferation of Plasmodium falciparum line HB3 (AID 1886); details: Potency: Plasmodium falciparum HB3 proliferation inhibition;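 note: parasites grown with compound for 72 h before SYBR Green readout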; note: potency is the fitted concentration of half-maximal effect
[5] = Cell Viability - BJ (AID 421; calls by dose curve;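 note: potency is the fitted concentration of half-maximal effect; cells exposed to compound for 40 hours at 37 °C before readout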); details: BJ fibroblast viability, qHTS
How it was run: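 Normal human BJ foreskin fibroblasts, 1500/well in complete medium, treated 40 hr at 37 °C. Cellular ATP by CellTiter-Glo luminescence; normalized to DMSO and 100 uM tamoxifen, AC50 from Hill fit.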

[6] = Cell Viability - Renal Proximal Tubule (AID 545); details: renal proximal tubule cells viability; at 91.7 µM (top of the series), primary cells of rat origin unless noted;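 note: cells exposed to compound for 40 hours; 0% = DMSO only and -100% = 100 µM tamoxifen; nearly all actives have a fitted effect of over 40% in size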
How it was run: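 Rat kidney proximal tubule cells, freshly isolated; 1000 cells/well, 5 hr settle, compound 40 hr 37 °C. CellTiter-Glo 20 min RT, luminescence read. AC50 by standard Hill fit.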

[7] = Cellular Toxicity (caspase-3) Renal Proximal Tubule (AID 667); details: renal proximal tubule cells; at 91.7 µM (top of the series), primary cells freshly taken from rat, solvent-only wells 0%, staurosporine 100% unless noted;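 note: cells exposed to compound for 16 hours at 37 °C before detection; 0% = DMSO basal and 100% = 10 µM staurosporine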
How it was run: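 Luminescent caspase 3/7 signal from peptide-aminoluciferin cleavage measures apoptosis in freshly isolated rat kidney proximal tubule cells after 16 h compound exposure. Concentration-response data are normalized to DMSO and 10 uM staurosporine, and AC50 values come from Hill equation fits.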

[8] = qHTS Assay for Identification of Small Molecule Inducers of Hypoxia Response (AID 2120; active = well fitted curve in the direction sought with a large enough effect in the signal ratio, with a control signal flat, not every such curve was filed as active; the % refers to the signal ratio; note: 0% is about no effect)
How it was run: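 HRE-bla ME-180, 2500 cells/well, 0.5% dialyzed FBS medium; cpd titration, 17 h 37 degrees C; CCF4 2.5 h RT; Ex 405, Em 460/530 ratio -> %Activity, AC50.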

[9] = qHTS assay for small molecule antagonists of retinoid X receptor alpha signaling (AID 588546; active = well fitted inhibition curve with a large enough effect in the signal ratio, with a control signal flat, not every such curve was filed as active; the % refers to the signal ratio;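 note: cells stimulated with 9-cis-retinoic acid as agonist; % is set by controls: 0 for no effect and ±100 for the full control effect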); details: HEK293T RXRa-UAS-bla, beta-lactamase ratio, antagonist mode; measured here: W530 green channel, cytotoxicity proxy
How it was run: (§1)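 Beta-lactamase reporter inhibition, read as CCF4 fluorescence ratio (ex 405, em 460/530 nm) after 2 h at RT. HEK293T UAS-bla cells, 2500/well, were stimulated with 9-cis-RA at 500 or 100 nM final alongside test compound for 18 h at 37 C.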

[10] = biological target: Retinoic acid receptor RXR-alpha (Homo sapiens) (UniProt P19793); test: as above; details: HEK293T RXRa-UAS-bla, beta-lactamase ratio, antagonist mode
Sequence of Retinoic acid receptor RXR-alpha (Homo sapiens) (P19793 whole entry, looked up): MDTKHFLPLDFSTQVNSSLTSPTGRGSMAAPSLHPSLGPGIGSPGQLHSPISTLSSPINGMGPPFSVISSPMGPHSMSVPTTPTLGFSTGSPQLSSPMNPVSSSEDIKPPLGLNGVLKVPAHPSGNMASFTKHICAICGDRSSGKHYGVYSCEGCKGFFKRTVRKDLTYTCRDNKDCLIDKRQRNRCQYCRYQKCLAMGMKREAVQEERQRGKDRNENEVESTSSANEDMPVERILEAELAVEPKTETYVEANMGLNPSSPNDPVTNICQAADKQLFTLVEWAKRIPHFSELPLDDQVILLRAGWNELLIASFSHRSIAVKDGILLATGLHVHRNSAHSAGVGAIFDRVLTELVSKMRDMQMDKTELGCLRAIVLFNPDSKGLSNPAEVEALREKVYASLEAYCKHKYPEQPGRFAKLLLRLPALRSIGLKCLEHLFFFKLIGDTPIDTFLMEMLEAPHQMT
How it was run: as §1

[11] = qHTS assay for small molecule activators of the p53 signaling pathway (AID 651743; active = well fitted activation curve with a large enough effect in the signal ratio, not every such curve was filed as active; the % refers to the signal ratio; note: % of control where 0% means no effect); details: HCT-116 p53RE-bla, beta-lactamase FRET ratio, 16 h; activation: stronger effect = higher value
How it was run: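 A beta-lactamase reporter under p53 response element control, stably carried by HCT-116 cells, reported pathway activation. Test compounds were applied for 16 hours at 37 C, and fluorescence was measured 2 hours after adding the B/G FRET substrate.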

[12] = qHTS assay for small molecule agonists of the antioxidant response element (ARE) signaling pathway measured by Nrf2-dependant transcriptional activity (AID 720636; active = well fitted curve in the direction sought with a large enough effect in the repeat runs; an effect the other way counts as inactive or inconclusive;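 note: HepG2 cells with an ARE-driven luciferase reporter; % of control where 0% means no effect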)
How it was run: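 Attachment 6 hr at 37 C, then compound versus DMSO vehicle for 16 hr in ARE-luc HepG2 cells (1% dialyzed FBS); luminescence recorded 30 min after ONE-Glo addition at room temperature.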

[13] = qHTS assay for small molecule agonists of the antioxidant response element (ARE) signaling pathway measured by Nrf2-dependant transcriptional activity - cell viability counter screen (AID 720653; active = well fitted curve in the direction sought with a large enough effect in the repeat runs; an effect the other way counts as inactive or inconclusive; note: % is set by controls: 0 for no effect and ±100 for the full control effect); details: ARE-bla HepG2 viability, CellTiter-Glo ATP luminescence, 16 h; stronger effect = lower value
How it was run: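 Cytotoxicity counter screen: intracellular ATP quantified by CellTiter-Glo luminescence in the same ARE-bla HepG2 plates, after 16 h compound exposure and a 2 h beta-lactamase substrate step.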

[14] = qHTS assay for cell viability of HEK293 cells (AID 743288); details: ATP luminescence (CellTiter-Glo), 18 h; max response: stronger effect = lower value; note: % is set by controls: 0 for no effect and ±100 for the full control effect; nearly all actives have a fitted effect of over 50% in size
How it was run: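 ATP luminescence (CellTiter-Glo) reports metabolically competent cell number after parental HEK293 cells, 2,000/well, were treated with DMSO-dissolved compounds for 18 h at 37 C; reagent incubation 30 min, room temperature.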

[15] = qHTS assay for cell viability of the p53RE-bla HCT-116 cell line (AID 743292); note: % is set by controls: 0 for no effect and ±100 for the full control effect; nearly all actives have a fitted effect of over 55% in size
How it was run: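 Compound-exposed HCT-116 (p53RE-bla) cells, 4,000 per well, were kept 16 h at 37 C following a 5 h preincubation. Cell number was estimated from total ATP by CellTiter-Glo luminescence read after 30 min at room temperature.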

[16] = biological target: Cytochrome P450 3A4 (Homo sapiens) (UniProt P08684); test: qHTS for inhibitors of CYP3A4 against the NCATS DSHEA and TCM libraries (AID 1919971); note: potency is the fitted concentration of half-maximal effect
Sequence of Cytochrome P450 3A4 (Homo sapiens) (P08684 whole entry, looked up, canonical isoform): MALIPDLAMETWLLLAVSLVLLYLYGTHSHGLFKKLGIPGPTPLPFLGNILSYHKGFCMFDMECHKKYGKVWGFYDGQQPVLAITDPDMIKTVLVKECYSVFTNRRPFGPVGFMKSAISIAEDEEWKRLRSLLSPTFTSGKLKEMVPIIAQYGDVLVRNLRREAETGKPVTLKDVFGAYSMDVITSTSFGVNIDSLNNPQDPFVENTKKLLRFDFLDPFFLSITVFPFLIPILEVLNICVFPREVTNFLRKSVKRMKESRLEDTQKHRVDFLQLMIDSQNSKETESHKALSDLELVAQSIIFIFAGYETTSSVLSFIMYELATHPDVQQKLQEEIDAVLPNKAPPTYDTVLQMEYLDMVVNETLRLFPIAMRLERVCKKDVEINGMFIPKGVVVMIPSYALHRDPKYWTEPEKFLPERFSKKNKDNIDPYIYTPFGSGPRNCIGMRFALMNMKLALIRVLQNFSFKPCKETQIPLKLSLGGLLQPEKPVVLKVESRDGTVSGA
How it was run: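 Isoform-specific enzyme and substrate levels; enzyme-free wells as background. Reaction: 1x NADPH regenerating system, 30-45 min, room temperature, shielded from light; luminescent detection reagent added, 30 min.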

[17] = biological target: Cytochrome P450 1A2 (Homo sapiens) (UniProt P05177); test: qHTS for inhibitors of CYPIA2 against the NCATS DSHEA and TCM libraries (AID 1919976); note: potency is the fitted concentration of half-maximal effect
Sequence of Cytochrome P450 1A2 (Homo sapiens) (P05177 whole entry, looked up): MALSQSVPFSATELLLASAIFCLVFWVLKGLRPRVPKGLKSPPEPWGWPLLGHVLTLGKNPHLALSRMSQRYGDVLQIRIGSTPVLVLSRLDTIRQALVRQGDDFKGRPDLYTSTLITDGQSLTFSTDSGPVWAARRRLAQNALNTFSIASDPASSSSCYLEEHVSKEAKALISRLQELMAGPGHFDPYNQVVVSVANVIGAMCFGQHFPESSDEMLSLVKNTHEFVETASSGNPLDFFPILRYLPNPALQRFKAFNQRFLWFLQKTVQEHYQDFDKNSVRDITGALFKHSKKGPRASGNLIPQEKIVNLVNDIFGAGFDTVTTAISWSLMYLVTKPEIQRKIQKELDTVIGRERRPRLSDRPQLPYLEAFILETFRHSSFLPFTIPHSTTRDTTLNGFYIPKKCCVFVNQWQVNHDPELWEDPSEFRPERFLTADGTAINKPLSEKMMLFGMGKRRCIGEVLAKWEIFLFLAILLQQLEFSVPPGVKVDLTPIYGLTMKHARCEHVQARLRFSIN
How it was run: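 Furafylline served as the plate control. Compounds met CYP1A2 and pro-luciferin substrate 15 min before NADPH regeneration solution (1x) was added; after 30-45 min at RT, P450-Glo reagent was added for 30 min and luminescence was measured.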

[18] = Viability counterscreen for antagonist of constitutive androstane receptor (CAR) against the NCATS DSHEA and TCM libraries (AID 1794837);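 note: compound exposure lasted 24 h before viability reading; 0% is about no effect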
How it was run: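 Cell viability, CellTiter-Fluor, Ex/Em 405/540 nm, 1 h at 37C. HepG2-CYP2B6-hCAR, 2,500 cells/well; cpds + CITCO 48 uM final (antagonist mode), 24 h, 37C/5% CO2.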

[19] = Viability counterscreen for agonist of constitutive androstane receptor (CAR) against the NCATS DSHEA and TCM libraries (AID 1794838); note: 0% is about no effect
How it was run: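 Viability by CellTiter-Fluor fluorescence, 405/540 nm, after 1 h at 37C. HepG2-CYP2B6-hCAR cells were exposed 24 h to test substances in presence of 0.75 uM PK11195 (final).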

[20] = biological target: Nuclear receptor subfamily 1 group I member 3 (Homo sapiens) (UniProt Q14994); test: Primary qHTS for agonist of constitutive androstane receptor (CAR) against the NCATS DSHEA and TCM libraries (AID 1794839); details: Potency: CAR antagonist co-added at 0.75 µM unless noted;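 note: HepG2 cells expressing human CAR with a CYP2B6 reporter plus PK11195 antagonist; 0% is about no effect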
Sequence of Nuclear receptor subfamily 1 group I member 3 (Homo sapiens) (Q14994 whole entry, looked up): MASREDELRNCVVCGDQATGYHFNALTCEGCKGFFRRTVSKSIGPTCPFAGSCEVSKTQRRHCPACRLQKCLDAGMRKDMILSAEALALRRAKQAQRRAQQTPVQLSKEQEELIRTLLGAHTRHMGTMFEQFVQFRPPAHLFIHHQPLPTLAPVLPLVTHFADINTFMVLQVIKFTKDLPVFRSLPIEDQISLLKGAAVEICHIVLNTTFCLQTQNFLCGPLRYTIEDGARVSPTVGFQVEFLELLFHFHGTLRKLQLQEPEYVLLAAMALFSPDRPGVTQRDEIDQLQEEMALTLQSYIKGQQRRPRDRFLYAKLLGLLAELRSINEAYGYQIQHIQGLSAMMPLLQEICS
How it was run: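 Luminescence from ONE-Glo luciferase was the agonist read-out in HepG2-CYP2B6-hCAR cells exposed 24 h to test substances. Wells also held the CAR antagonist PK11195 at 0.75 µM final. Viability was by CellTiter-Fluor fluorescence.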

Oc1cc2c(cc1O)[C@H]1c3ccccc3CNC1CC2 (some centres not stated)
inactive: outcome [1]
active: Potency [2] 10 µM | Potency [3] 12.6 µM | Potency [4] 11.2 µM

C[C@H]1CCCC(=O)CCC/C=C/c2cc(O)cc(O)c2C(=O)O1
inactive: Potency [5] > 92 µM | activity change, negative = cytotoxicity [6] -28.2% [at 91.7 µM] | caspase-3 activation [7] 5.71% [at 91.7 µM] and 9.28% [at 91.7 µM] | outcome [8] | max response [10] -20.8% | activation [11] 20.6% | outcome [12] | max response [13] -27% and -18.5% | max response [14] -26.5% and -8.31% and -15% | Potency [15]
17.7%: max response [9]

C[C@]12C=CC(=O)C=C1CCC1C2=CC[C@]2(C)[C@@H](C(=O)CN3CCN(c4cc(N5CCCC5)nc(N5CCCC5)n4)CC3)CC[C@@H]12 (some centres not stated)
inactive: outcome [1]
active: Potency [2] 1.12 µM | Potency [3] 1.26 µM | Potency [4] 1.41 µM

C/C=C(/C)C(=O)O[C@H]1C(C)=C2C([C@@H]1OC(=O)CCCCCCC)[C@@](C)(OC(C)=O)C[C@@H](OC(=O)CCC)[C@@]1(O)[C@H]2OC(=O)[C@@]1(C)O (some centres not stated)
active: Potency [2] 4.47 µM | Potency [3] 3.16 µM | Potency [4] 10 µM
inactive: outcome [1]

C[C@]12CC[C@H](OS(=O)(=O)O)CC1=CCC1C2CC[C@]2(C)C(=O)CC[C@@H]12 (some centres not stated)
inactive: outcome [1] | Potency [2] | Potency [3] | Potency [4]

C[C@]12CC[C@@H](O)CC1CCC1C2CC[C@]2(C)C(=O)CC[C@@H]12 (some centres not stated)
inactive: outcome [1]

O=C(O)C1C2CCC(O2)C1C(=O)O (configuration not stated)
-24.5%: max response [9]
inactive: outcome [1] | Potency [2] | max response [10] -26.2% | activation [11] 4.04% | outcome [12] | max response [13] -12.2% | max response [14] -14.9% | Potency [15]

C[C@@H]1O[C@@H](O[C@H]2C[C@@H](O)[C@]3(CO)[C@H]4[C@H](O)C[C@]5(C)[C@@H]([C@@H]6COC(=O)C6)CC[C@]5(O)[C@@H]4CC[C@]3(O)C2)[C@H](O)[C@H](O)[C@H]1O
inactive: outcome [1] | Potency [3]

COC1=CC(=O)O[C@@H](/C=C/c2ccc3c(c2)OCO3)C1
10.1%: max response [9]
inactive: Potency [5] > 92 µM | activity change, negative = cytotoxicity [6] -14.1% | caspase-3 activation [7] -22.8% | outcome [8] | max response [10] -29.4% | activation [11] -5.07% | outcome [12] | max response [13] -10.1% | max response [14] -22% | Potency [15]
active: Potency [16] 14.1 µM | Potency [17] 11.2 µM

CN1C[C@H](C(=O)N[C@]2(C)O[C@@]3(O)C4CCCN4C(=O)[C@H](Cc4ccccc4)N3C2=O)C[C@@H]2c3cccc4[nH]cc(c34)C[C@H]21 (some centres not stated)
active: Potency [2] 0.224 µM | Potency [3] 2.24 µM | Potency [4] 0.891 µM

CC[C@@H]1CN2CC[C@]3(C(=O)Nc4ccccc43)[C@@H]2C[C@@H]1/C(=C\OC)C(=O)OC
inactive: outcome [18] | outcome [19] | Potency [20] | Potency [17]

CCCCCCCCCCCCCCCCCCCC(=O)O
active: Potency [17] 22.4 µM
inactive: outcome [18] | outcome [19] | Potency [20] | Potency [16]

COC1=CC(=O)OC(CCc2ccccc2)C1 (configuration not stated)
inactive: Potency [5] > 92 µM | activity change, negative = cytotoxicity [6] -1.23% | caspase-3 activation [7] 1.48% | outcome [8] | max response [10] 14.2% | activation [11] -2.49% | outcome [12] | max response [13] -8.18% | max response [14] -7.7% | Potency [15] | outcome [18] | Potency [16]
-2.34%: max response [9]
